# About 83,000 compounds went through this panel and 20% of them were active in at least one assay; those are over-represented in the sample as a whole.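 Testing used 96-well plates and a 48-hour single-concentration exposure. Example: -40 means 40% of the starting cells died.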 The source made the active and inactive calls.
# System: HS 578T breast
# Experiment: NCI-60 one-dose screen, 48 h (100 = growth as untreated, 0 = no growth, -100 = all killed)
# Conditions: 10 µM
# Experimental: Growth inhibition of the HS 578T human tumor cell line is measured as a screen for anti-cancer activity. Cells are grown in 96 well plates and exposed to the test compound for 48 hours. Compounds are tested at a single concentration, which is 10^-5 M for most compounds. The reported endpoint is percent growth (GI% or GIPRCNT), where numbers from 0 - 100% represent growth inhibition, and numbers from -100% - 0 represent cell death. For example, a value of 40 represents 60% growth inhibition. A value of 0 means no net growth occurred over the course of the experiment. A value of -40 indicates 40% of cells at the beginning of the experiment died by the end of the experiment. A value of -100 means all cells are dead at the end of the experiment.
# NCI-60 Human Tumor Cell Lines Screen was performed using the standard one-dose NCI protocol, which is described in more detail at https://dtp.cancer.gov/discovery_development/nci-60/default.htm.
# Compounds with GIPRCNT values below 10 were considered active. Activity score was based on GIPRCNT using the following formula: […]
# Score is 0 for GIPRCNT values of 100 or above, 50 for GIPRCNT values of 0, and 100 for GIPRCNT values of -100.
row,Structure (SMILES),growth
1,CO[C@H](C(=O)N[C@@H](CCCCNC(=O)OCc1ccccc1)C(=O)OC(C)(C)C)[C@@H]1Cc2cc3cc(OC4CC(OC5CC(O)C(O)C(C)O5)C(O)C(C)O4)c(C)c(O)c3c(O)c2C(=O)[C@H]1OC1CC(OC2CC(OC3CC(C)(O)C(O)C(C)O3)C(O)C(C)O2)C(O)C(C)O1 (stereo not given in full),-16.4% (active)
2,Fc1ccc(NCc2cn(-c3ccccc3)nc2-c2ccc(OCc3ccccc3)cc2)cc1Cl,104% (inactive)
3,CCCCCCCC(=O)SCC/C=C/[C@@H]1CC(=O)NCc2cccc(n2)C2=N[C@@](C)(CS2)C(=O)N[C@@H](C(C)C)C(=O)O1,15.4% (inactive)
4,CCc1nc2ccc(Cc3ccc(C(=O)NO)cc3)cc2c(=O)n1CCc1ccccc1,14.9% (inactive)
5,O=C1/C(=C\c2cccc(OCCCCCOc3ccc(Cl)cc3)c2)N=C2SCCCN12,87% (inactive)
6,CC(C)[C@@H]1CC[C@]2(CO2)[C@@H]2C(=O)OCC(C(=O)O)=C[C@H]21,-5.29% (active)
7,Nc1cc2c(cc1Br)-c1c(C(=O)O)cccc1C2O (stereo not given),143% (inactive)
8,Nc1c2c(c(O)c3c1=C(CO)C=N3)=NCCS2=O (stereo not given),1.72% (active)
9,c1ccc2c(c1)CCN(NCCN1CCCC1)C2,85.6% (inactive)
10,N#Cc1c(-c2ccc(Cl)cc2)csc1NC(=O)Nc1cccc(C(F)(F)F)c1,47.9% (inactive)
11,O=C(NCCO)Nc1ccc(-c2nc(N3CCOCC3)c3cccn3n2)cc1,-34.5% (active)
12,CO/C=C/C(=O)c1cc2cnc3c(=N)cc(NC(=O)C(C)C)c([nH]1)c23,-6.02% (active)
13,CC[n+]1c(/C=C/C=C2\N(C)c3ccccc3C2(C)C)sc2ccccc21,39.8% (inactive)
14,CCN(CC)Cc1cc(Nc2cc(C(F)(F)F)c(C#N)c3nc4ccccc4n23)ccc1O,22.8% (inactive)
15,C=C1C[C@H](O)[C@H](Br)C(C)(C)[C@@]12CCC(C)=C(Cl)C2,22.3% (inactive)
16,Cc1cc(C2(c3ccc(O)c(C)c3)OS(=O)(=O)c3ccccc32)ccc1O,101% (inactive)
17,COc1ccc2c(CCCc3ccc(Cl)cc3Cl)c3[n+](cc2c1OC)CCc1cc2c(cc1-3)OCO2,32.9% (inactive)
18,O=C1CC(c2ccc(Cl)cc2)c2ncn(-c3cccc(Cl)c3)c2N1 (stereo not given),52.8% (inactive)
19,COc1ccc(CCCc2c3[n+](cc4c(OC)c(OC)ccc24)CCc2cc4c(cc2-3)OCO4)cc1,97.2% (inactive)
20,Cc1cc2c(-c3nc4ccccn4c3NC34CC5CC(CC(C5)C3)C4)c(O)c(O)cc2c(O)c1-c1c(C)cc2c(-c3nc4ccccn4c3NC34CC5CC(CC(C5)C3)C4)c(O)c(O)cc2c1O,21.8% (inactive)

row,Structure (SMILES),growth
1,COc1ccc(C(=O)N2c3ccccc3Sc3ccccc32)c(F)c1,15.9% (inactive)
2,Cc1cccc(NC(=O)[C@@H]2c3ccccc3C(=O)N(c3ccc(Cl)cc3)[C@H]2c2ccc(Cl)cc2)n1,72.4% (inactive)
3,COC(=O)[C@@H](OC)[C@@H]1Cc2cc3cc(OC4CC(OC5CC(O)C(O)C(C)O5)C(O)C(C)O4)c(C)c(O)c3c(O)c2C(=O)[C@H]1OC1CC(OC2CC(OC3CC(C)(O)C(O)C(C)O3)C(O)C(C)O2)C(O)C(C)O1 (stereo not given in full),-10.5% (active)
4,Cc1cc(C(O)CN(C)C)cc2c1ccc1cc(C(C)C)ccc12 (stereo not given),-0.73% (active)
5,Cc1cc(N(CCNc2ccnc3cc(Cl)ccc23)Cc2ccc3c(c2)OCO3)nc(N2CCN(C)CC2)n1,34.4% (inactive)
6,CC(C)C1CCC(C)C(C2(C#N)C(N)=NC(N)=C2C#N)C1=O (stereo not given),101% (inactive)
7,c1cc[n+](Cc2c3ccccc3cc3c2ccc2ccccc23)cc1,13.3% (inactive)
8,Nc1nc(Nc2ccccc2)c(C=Nc2ccccc2)c(=O)[nH]1,87.5% (inactive)
9,O=C(Cn1cncn1)Nc1ccc(-c2nc3ccccc3s2)cc1,103% (inactive)
10,CC(=O)C1CC(C)CCC1C(C)C (stereo not given),106% (inactive)
11,Cc1ccc2oc(=O)cc(-c3cc(-c4cc5ccccc5oc4=O)nc(N)c3C#N)c2c1,70.7% (inactive)
12,COC(=O)[C@@H](C)CNS(=O)(=O)N(c1cc(C(F)(F)F)cc(C(F)(F)F)c1)C1CCN(Cc2ccc(F)cc2)CC1,90.7% (inactive)
13,COc1ccc(C2CC(=O)c3c(O)c(OC)c(OC)c(OC)c3O2)c(O)c1 (stereo not given),36.5% (inactive)
14,O=C(CNc1nc2ccccc2s1)Nc1ccc(-c2nc3ccccc3s2)cc1,100% (inactive)
15,Ic1ccccc1-c1ccccc1,102% (inactive)
16,C=CC[n+]1c(/C=C2\Sc3ccccc3N2C)sc(-c2ccccc2)c1-c1ccccc1,56.9% (inactive)
17,O=C(c1ccccc1)C(c1ccccc1)N1CCOCC1 (stereo not given),97% (inactive)
18,O=C(NO)c1ccc(Cn2c(=O)n(-c3ccccc3F)c(=O)c3ccccc32)cc1,46.6% (inactive)
19,O=C(COc1ccc(/C=C2\Cc3ccc(Cl)cc3C2=O)cc1)Nc1nccs1,101% (inactive)
20,CCCCCCCC(=O)SCC/C=C/[C@@H]1CC(=O)NCc2cc(ccn2)C2=N[C@@](C)(CS2)C(=O)N[C@@H](C(C)C)C(=O)O1,-8.43% (active)

# Reference: PubChem BioAssay (NCI)
